# D1 antagonist = antagonists of human D1 dopamine receptor; P21728; HEK293 TREx D1 cells, calcium flux, dopamine EC80; hits give low values; activity change, negative = inhibition, % at 10 µM; actives 3.2% (n = 360,000); AID 504652; in the data active = activity change below about -30%
#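 Calcium flux readout: force-coupled, inducible Hek293 Trex D1 line, cells induced overnight at 30 C with tetracycline, dye-loaded 30–90 min at RT. Antagonism scored against EC80 dopamine challenge given 180 s after compound.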
# D3 ag = agonists of human D3 dopamine receptor; D3R DiscoveRx beta-arrestin cells, luminescence, 90 min; max activation, %; actives 0.58% (n = 410,000); AID 652048; in the data active = max activation above about 30%
# Target sequence (P35462 whole entry, looked up): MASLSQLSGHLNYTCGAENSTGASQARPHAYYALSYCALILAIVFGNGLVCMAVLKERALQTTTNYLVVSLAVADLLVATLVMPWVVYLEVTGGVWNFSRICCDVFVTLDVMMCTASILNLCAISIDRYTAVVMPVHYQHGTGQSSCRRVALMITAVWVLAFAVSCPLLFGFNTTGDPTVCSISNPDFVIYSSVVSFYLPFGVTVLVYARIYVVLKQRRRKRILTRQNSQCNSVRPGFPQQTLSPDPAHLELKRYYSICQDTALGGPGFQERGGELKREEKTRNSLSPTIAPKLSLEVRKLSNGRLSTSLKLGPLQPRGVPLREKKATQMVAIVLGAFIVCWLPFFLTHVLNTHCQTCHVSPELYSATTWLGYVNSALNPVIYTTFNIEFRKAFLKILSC
#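 Agonist-mode cell screen: cells plated at 1500/well and incubated overnight at 37 °C, then exposed to library compounds for 90 min at 37 °C. Detection reagent was added for 30–60 min at room temperature, and luminescence was read.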
# D1 PAM = potentiators of human D1 dopamine receptor | P21728 | HEK293 TREx D1 cells, calcium flux, dopamine EC20 potentiation | potentiation, % at 10 µM | actives 0.036% (n = 360,000) | AID 504651; in the data active = potentiation above about 30%
# D3 antag = blocks the human D3 dopamine receptor. actives 2.5% (n = 360,000). P35462. D3R cells, DiscoveRx beta-arrestin luminescence, antagonist mode; hits give low values. AID 652054. max response, negative = inhibition, %; in the data active = max response below about -50%; inconclusive = no clear call, values can overlap the other calls
#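 Cells expressing the human receptor were seeded at 1500 cells/well, incubated overnight at 37 degrees C in 5% CO2, then exposed to library compounds with dopamine controls for 90 minutes at 37 degrees C before luminescent detection.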
# D1 ag = activates the human D1 dopamine receptor. activation, % at 2 µM. actives 1% (n = 360,000). AID 504660. P21728. HEK293 T-REx D1 cells, calcium flux, agonist mode; in the data active = activation above about 30%
#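 Tetracycline-induced HEK293 TREx D1 cells, force-coupled to calcium signalling, were dye-loaded with a no-wash calcium kit. Compound was pin-added after a 10 s baseline. Fluorescence was read kinetically at 1 cycle/s for 180 s, with calcium rises flagged as agonism.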
# A number is an active result; - = inactive; ? = inconclusive; . = no result shown; ! = not confirmed by another sample. An excerpt weighted towards active compounds, which were near 6.1% of everything screened.
SMILES,D1 antagonist,D3 ag,D1 PAM,D3 antag,D1 ag
CCc1ccc(S(=O)(=O)Nc2ccccn2)cc1,-,-,-,-,-
Cc1ccc(OCCCCN2CCc3ccccc3C2)cc1,-,-,-,-100,-
O=C1CC(c2ccc(F)cc2)c2c(c3ccccc3[nH]c2=O)O1 (centres undefined),-,-,-,.,-
O=C(CNC(=O)c1ccc(F)cc1)OCc1cc(=O)n2nc(C3CC3)sc2n1,-,-,-,.,-
CC(C)(C)n1nc2c(c1NC(=O)Cc1cccs1)CSC2,-81,.,.,.,-
O=C(Nc1cc(S(=O)(=O)N2CCCCC2)ccc1Cl)c1ccccc1NS(=O)(=O)c1ccc(F)cc1,-33,-,-,-,-
COc1ccccc1CNC(=O)COC(=O)CSc1ccc(C)c(C)c1,-,-,-,-,-
O=[N+]([O-])c1ccc(O)c2ncccc12,-,-,-,-67.5,-
COc1ccc(S(=O)(=O)N(CC(=O)NCCSc2ccccc2)c2ccc(Cl)cc2)cc1,-,-,-,.,36
O=[N+]([O-])c1ccc(N/N=C/c2c[nH]c3ccccc23)cc1,-,-,-,-,81.0
CCCCCCCCN1C(=O)[C@H](CC(=O)NCCCC)C[C@@]2(C(=O)OC)CC(C)(C)CC=C12,.,-,.,-,.
CCOC(=O)c1c(C)[nH]c(C(=O)N/N=C/c2ccc(Br)cc2)c1C,-40,-,-,-,-
CN(C)C(/C=C/Nc1ccccc1F)=C(C#N)C#N,-34,-,-,-,-
O=C(c1ccc(Cn2cc(Br)cn2)o1)n1cccn1,-,-,-,-51.7,-
N#C[C@@H]1C[C@@H]2C[C@@H]2N1C(=O)[C@@H](N)C12CC3CC(CC(O)(C3)C1)C2,.,-,.,.,.
Cc1cc(C)cc(NC(=O)CC(C)n2nc(C)cc2C)c1 (centres undefined),-,-,-,.,-
Cc1cc(Br)cn2c(Cc3cccc(F)c3)c(-c3ccc(F)cc3)nc12,.,-,.,-,.
COCCNC(=O)c1cc2c(c(-c3cccc(C#CC(C)(C)O)c3)n1)[C@@H](CCO)N(S(=O)C(C)(C)C)C2 (some centres undefined),.,-,.,-,.
O=C(Nc1cnc(N2CCN(c3ccccc3)CC2)c(C(=O)O)c1)c1cccs1,-,-,-,.,-
CN1CCN(Cc2c(O)ccc3cc(-c4ccccn4)c(=O)oc23)CC1,-31,-,-,-,44
Nc1c(C(=O)c2ccc(Cl)cc2)sc2c1c(=O)[nH]c(=O)n2-c1ccccc1,-,-,-,-,-
CCOc1ccc2c(c1)-c1c(ssc1=S)C(C)(C)N2,-,-,-,-74.4,-
N#C/C(=C/c1ccc(N2CCCCCC2)o1)c1cccc(F)c1,-,-,-,-61,-
COc1cc(S(=O)(=O)N2CCOCC2)cc(C(=O)OCC(=O)NC2CCCCC2)c1OC,-,-,-,-,-
CCCCC/C=C/C1=CC(=O)C[C@H](c2ccc(OC)c(OC)c2)C1,.,-,-,-,-
SMILES,D1 antagonist,D3 ag,D1 PAM,D3 antag,D1 ag
CC(C)CC1C(=O)N(Cc2cn(CC3CCCCC3)nn2)CCS(=O)(=O)N1Cc1ccc(-c2cccc(CO)c2)cc1 (centres undefined),.,-,.,-,.
Cc1ccccc1C(=O)Nc1nnc(CC(=O)N/N=C/c2ccncc2)s1,-,-,-,-,-
Cc1nc2sc(C)c(C)n2c(=O)c1S(=O)(=O)N1CCN(c2ccccc2F)CC1,-,-,-,.,-
CCOC(=O)N1CCN(CC(=O)N2c3ccccc3Sc3ccccc32)CC1,-,-,-,-,47
NCc1ccccc1CS(=O)(=O)N1CCOCC1,.,-,.,-,.
CCN(CC)C(=O)C1=C(C)N(CCCOC)C(=O)C(CC(=O)NC(c2ccccc2)c2ccccc2)C1 (centres undefined),.,-,.,-,.
C=CCNC(=O)/C(C#N)=C/c1c(N2CCN(c3ccc(OC)cc3)CC2)nc2c(C)cccn2c1=O,-,-,-,-,-
Cc1ccc(C(=O)NC(Cc2ccccc2C(F)(F)F)C(=O)O)cc1 (centres undefined),.,40,.,?,.
c1ccc(CN2CCN(C3=Nc4cccc5cccc3c45)CC2)cc1,-,-,-,-,-
O=C(CO)[C@@H](O)[C@H](O)[C@@H](O)CO,.,-,.,.,.
COc1ccc(CNC(=O)c2cnc(N3CCCC3)nc2C)cc1,-43.8,-,-,.,-
COc1c(C)cc(NS(=O)(=O)c2ccc3c(c2)OCCO3)cc1C,-,-,-,.,-
N#C/C(=C\c1cccs1)Sc1nc2ccccc2s1,-35,-,-,-,-
COc1ccc(C2=C(C)C(=O)N(Cc3ccc(C(=O)NC(C)c4ccccc4)cc3)S2(=O)=O)cc1 (centres undefined),-,-,-,.,-
COc1ccc(C(=O)N2CCCCCC2)cc1S(=O)(=O)N1CCOCC1,-,-,-,-,-
CCOC(=O)CCn1cnc2onc(-c3cc(OC)ccc3Cl)c2c1=O,-,-,-,.,-
CCc1cc(C(=O)Nc2nc(-c3ccccn3)cs2)sc1C,-,-,-,-,-
CC1(C)Cc2cccc(C(=O)NC3CCN(Cc4ccccc4)CC3)c2O1,-,-,-,-76.7,-
O=C(Nc1ccc(N=Nc2ccccc2)cc1)c1ccc(Cl)cc1Cl,-38,-,-,-,-
CC1CCN(C(=O)COC(=O)C2CCN(S(=O)(=O)c3c(Cl)cccc3Cl)CC2)CC1,-,-,-,-,-
CN(C)CCCCOc1ccccc1-c1ccccc1,-,-,-,-77,-
O=C(O)CCc1ccc(-c2cccs2)n1CC(=O)Nc1ccccc1C(F)(F)F,-38.8!,-,-,-,-
Cc1ccc(-c2noc(CSc3nnc(C)n3-c3ccc(F)cc3)n2)cc1,-,-,-,.,-
Cc1ccc(/C=C/C(=O)NCCCc2ccccc2)cc1,-40,-,-,-,-
CS(=O)(=O)c1ccc(C(=O)OCC(=O)Nc2cccnc2Cl)cc1[N+](=O)[O-],.,-,.,-67.5,.
CS(=O)(=O)c1ccc(N2CCN(S(=O)(=O)c3cccs3)CC2)c([N+](=O)[O-])c1,-,-,.,-,-
Nc1nonc1N/N=C/c1c(O)ccc2ccccc12,-,-,-,-,31
